# A selection: hits, their analogues and other compounds. The true share with any hit is near 2.4%.
# ATXN viability = Viability Counterscreen for Primary qHTS for Inhibitors of ATXN expression. 400,000 tested, 0.49% active. S2 cells (HEK-293 line with an ATXN2-luciferase reporter) viability, CellTiter-Fluor protease fluorescence, 24 h. Potency, µM (series often up to 56.7 µM), most hits filed as cytotoxic; also: nearly all actives have a fitted effect of over 40% in size
# Apoferritin bind = qHTS Assay for Identification of Novel General Anesthetics | Ferritin light chain (Equus caballus), P02791 | apoferritin/1-aminoanthracene competitive binding, fluorescence | Potency, µM (doses to about 77.5 µM), without a hit: top-dose activity change, negative = displacement, most hits filed as inhibitors | 350,000 tested, 0.074% active; also: % is scaled to controls: 0 for no effect and ±100 for the full control effect; nearly all actives have a fitted effect of over 20% in size
# Target sequence (P02791 2-175 limits assumed): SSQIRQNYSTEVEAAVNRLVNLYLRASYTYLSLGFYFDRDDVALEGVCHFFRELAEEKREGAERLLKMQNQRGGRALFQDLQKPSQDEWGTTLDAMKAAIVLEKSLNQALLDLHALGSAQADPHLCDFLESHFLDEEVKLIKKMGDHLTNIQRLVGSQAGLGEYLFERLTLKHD
#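 Horse-spleen apoferritin (10 uM) was mixed with 50% saturated 1-aminoanthracene in PBS, exposed to compounds for 10 min at room temperature, and read for fluorescence (ex 380 nm, em 535 nm). Competitive displacement was fitted with a four-parameter Hill equation.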
# HepG2 tox-1 = qHTS for Inhibitors of TGF-b: Cytotox Counterscreen; AID 588856, 2011; 410,000 tested, 0.76% active; HepG2 CAGA-GFP viability, ATP luminescence, 18 h; Potency, µM (doses to about 46.1 µM), for the others: at the highest dose activity change, negative = cytotoxicity, usual class: cytotoxic
#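 CellTiter-Glo luminescence gave cytotoxicity after 18 hours at 37 degrees C. The cells were HepG2 CAGA-GFP in 1% FBS DMEM, stimulated with 500 pg/mL TGF-beta after compound addition. %Activity was normalised to no-cell wells (complete cell-killing) and DMSO (no toxicity), and curves were fitted and classified.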
# TGFb inhibitor = qHTS for Inhibitors of TGF-b; HepG2 CAGA-GFP TGF-b/SMAD3 reporter, GFP fluorescence, 18 h; TGF-beta stimulated, 500 pg/mL final; 410,000 tested, 1.2% active; Potency, µM (series often up to 46.1 µM), for inactives: top-dose activity, negative = inhibition, hits mostly inhibitors; also: % is scaled to controls: 0 for no effect and ±100 for the full control effect; nearly all actives have a fitted effect of over 65% in size
#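 Smad-responsive CAGA-GFP expression was quantified in HEPG2 cells exposed to compounds and 500 pg/mL final TGF-beta for 18 h at 37 degrees C; unstimulated wells defined full inhibition.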
# ATXN2 expr inh = Primary qHTS for Inhibitors of ATXN expression; Potency, µM (top dose mostly 57 µM), without a hit: at the top dose activity change, negative = inhibition, actives largely listed as inhibitors; HEK-293 ATXN2-luciferase reporter, luminescence, 24 h; AID 1745845, 2022; 360,000 tested, 0.72% active; also: % is scaled to controls: 0 for no effect and ±100 for the full control effect; nearly all actives have a fitted effect of over 55% in size
#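 ATXN2-luciferase reporter cells (luciferase flanked by upstream and downstream ATXN2 gene portions) were treated 24 h at 37 °C with compounds at up to 57 uM. SteadyGlo luminescence gave expression; GF-AFC fluorescence gave viability.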
# TGFb CAGA inh = qHTS for Inhibitors of TGF-b: Confirmation of Cherry Picks; shares compounds with TGFb inhibitor; HepG2 CAGA-GFP TGF-b reporter, GFP fluorescence, 18 h; cells stimulated with TGF-beta, 500 pg/mL; Potency, µM (doses to about 46.1 µM), for the others: top-dose activity, negative = inhibition, actives largely listed as inhibitors; 1,600 tested, 63% active; AID 720534, 2013; also: % is scaled to controls: 0 for no effect and ±100 for the full control effect; nearly all actives have a fitted effect of over 65% in size
# HepG2 tox-2 = qHTS for Inhibitors of TGF-b: Cytotox Counterscreen for Cherry Picks. shares compounds with TGFb inhibitor. HepG2 CAGA-GFP viability, ATP luminescence, 18 h; cells stimulated with TGF-beta, 500 pg/mL. Potency, µM (series often up to 46.1 µM), for inactives: top-dose activity, negative = cytotoxicity, usual class: inhibitors. 1,600 tested, 27% active. AID 720535, 2013; also: % is scaled to controls: 0 for no effect and ±100 for the full control effect; nearly all actives have a fitted effect of over 70% in size
# TGFb CCL64 inh = qHTS for Inhibitors of TGF-b: CCL64 Cells Orthogonal Assay for Cherry Picks; shares compounds with TGFb inhibitor; CCL64 CAGA-GFP reporter, TGF-b stimulated, GFP fluorescence, 18 h; Potency, µM (doses to about 46.1 µM), without a hit: at the highest dose activity, negative = inhibition, hits mostly inhibitors; 1,600 tested, 41% active; AID 720536, 2013; also: nearly all actives have a fitted effect of over 65% in size
# TGFb COP inh = qHTS for Inhibitors of TGF-b: Hit Validation in HepG2 Cells using COP promoter; shares compounds with TGFb inhibitor; HepG2 COP-GFP TGF-b reporter, GFP fluorescence, 18 h; cells stimulated by added recombinant TGF-beta; Potency, µM (top dose mostly 46.1 µM), without a hit: top-dose activity, negative = inhibition, usual class: inhibitors; 1,600 tested, 3% active; also: nearly all actives have a fitted effect of over 70% in size
# * marks the source's active call; other numbers are inactive results; i = inactive; ? = inconclusive; / = no result given; [ ] = another dose, or the depositor's remark. Calls follow the shape of the dose curve; as a rule, active = well fitted curve in the direction sought with a large enough effect; inconclusive = small, poorly fitted or top-dose-only effect, or another doubt; inactive = no such curve, though single readings can be large; an effect the other way counts as inactive or inconclusive. Potency is read from the fitted curve at half-maximal effect.
SMILES,ATXN viability,Apoferritin bind,HepG2 tox-1,TGFb inhibitor,ATXN2 expr inh,TGFb CAGA inh,HepG2 tox-2,TGFb CCL64 inh,TGFb COP inh
O=C1C(=O)C(c2ccc(O)cc2O)Oc2cc(O)cc(O)c21 (stereo not given),/,/,-1%,-3%,/,/,/,/,/
CS(=O)(=O)c1ccc(C(=O)OCC(=O)NC(=O)C2CCCCC2)cc1[N+](=O)[O-],/,-2%,-116%,10µM*,/,12µM*,?,?,?
Cc1cccc2sc(N(Cc3cccnc3)C(=O)CCOc3ccccc3)nc12,/,67%,-31%,?,/,/,/,/,/
CCOc1ccccc1NC(=O)C1CCN(c2nc(-c3ccc(OC)cc3)no2)CC1,?,-12%,4%,10%,?,/,/,/,/
O=C(NC1CCCCC1)C(c1cccnc1)N(C(=O)CCl)c1cccc(Cl)c1 (stereo not given),11µM*,-23%,22µM*,10µM*,20µM*,5.8µM*,9.2µM*,4.6µM*,?
COc1ccc(Cl)cc1NC(=O)C1CC(=O)N(C2CCCCC2)C1 (stereo not given),i,-9%,-6%,-5%,3%,/,/,/,/
COc1ccc(C2=NN(C(=O)COC(=O)c3ccc(S(C)(=O)=O)c([N+](=O)[O-])c3)C(c3ccco3)C2)cc1 (stereo not given),/,/,8.9µM*,8.9µM*,?,?,?,2.9µM*,?
Cc1[nH]n2c(=O)cc(C(C)C)nc2c1-c1ccccc1,?,-9%,-28%,-23%,-28%,/,/,/,/
CC[C@H](C)[C@H](NC(=O)[C@H](N)Cc1ccc(O)cc1)C(=O)N[C@@H](CC(N)=O)C(=O)N[C@@H](CC(C)C)C(=O)N[C@H](C(=O)N[C@@H](C(=O)N[C@@H](CCCN=C(N)N)C(=O)N[C@@H](CCC(N)=O)C(=O)N[C@@H](CCCN=C(N)N)C(=O)N[C@H](Cc1ccc(O)cc1)C(N)=O)[C@@H](C)O)[C@@H](C)CC,/,-9%,/,/,/,/,/,/,/
Cc1ccccc1Nc1nc(N)nc(CSc2nc3ccccc3s2)n1,i,-22%,4%,-6%,6%,/,/,/,/
CC(=O)Nc1ccc(N=Cc2c(O)c(C(=O)Nc3ccccc3)cc3ccccc23)cc1,i,1%,-46%,7.1µM*,/,-9%,12µM*,4.6µM*,55%
C1=C(CCNc2ncnc3c2[nH]c2ccccc23)CCCC1,14µM*,-4%,-88%,3.5µM*,?,?,21µM*,6.5µM*,25%
O=C(NCCc1nnc2n1CCN(CC1CC=CCC1)CC2)c1ccc(F)cc1 (stereo not given),i,/,/,/,/,/,/,/,/
COc1ccc(-c2nnc(NC(=O)c3ccc(S(=O)(=O)N4COCC4(C)C)cc3)o2)cc1,i,-21%,-1%,-2%,?,/,/,/,/
CC(=O)c1ccc(Nc2nc(C(N)Cc3ccc(C(F)(F)F)cc3)cs2)cc1 (stereo not given),i,/,-94%,?,0%,/,/,/,/
COc1cccc(NC(=S)NNC(=O)C(C)n2nc(C)c([N+](=O)[O-])c2C)c1 (stereo not given),i,-7%,-36%,0%,-6%,/,/,/,/
Cn1cc([N+](=O)[O-])c(C(=O)Nc2sc3c(c2C#N)CCC3)n1,i,0%,17%,8.9µM*,/,13µM*,7.3µM*,2%,70%
COc1ccc2c(c1)OC[C@H]1[C@H]2N2C(=O)CN(Cc3ccc(Cl)cc3)C(=O)[C@@]2(C)[C@H]1c1ccccc1,i,/,-25%,5µM*,0%,?,-4%,-1%,0%
O=C(c1ccc(Cl)cc1)c1cc([N+](=O)[O-])ccc1N1CCOCC1,i,-7%,12%,11µM*,-27%,7.3µM*,-2%,?,-3%
Cc1ccc(CS(=O)(=O)c2ncc(Cl)c(C(=O)Nc3ccc(OC(F)F)cc3)n2)cc1,?,1%,18µM*,10µM*,?,8.2µM*,16µM*,3.3µM*,?
COc1cc(OC)c2c(-c3cccc(-c4ccc(NC(C)=O)cc4)c3)cc(=O)oc2c1,?,-7%[110 µM],-13%,4.5µM*,9%,1.6µM*,-14%,2.1µM*,13%
CC(=O)c1ccc(NC(=O)Nc2ccc(NS(=O)(=O)c3ccc(C)cc3)cc2)cc1,i,?,-54%,?,0%,/,/,/,/
COc1ccccc1C(=O)NNC(=O)c1ccc2ccccc2c1O,?,/,-12%,-3%,/,/,/,/,/
O=c1n(Cc2cc3c(cc2Cl)OCO3)c(=O)n2n1CC[C@H]1/C(=N\OC[C@@H](O)COCc3ccco3)[C@H]3O[C@@H]3[C@@H](O)[C@@H]12,/,-1%[15.3 µM],/,/,/,/,/,/,/
C=C(C(=O)c1ccccc1)C(c1ccccc1)C(C)C(=O)c1ccccc1 (stereo not given),/,1%,-86%,?,-28%,/,/,/,/
SMILES,ATXN viability,Apoferritin bind,HepG2 tox-1,TGFb inhibitor,ATXN2 expr inh,TGFb CAGA inh,HepG2 tox-2,TGFb CCL64 inh,TGFb COP inh
COC(=O)C(Cc1c[nH]c2ccccc12)NC(=O)CNC(C)=O (stereo not given),i,-11%,-1%,34%,1%,/,/,/,/
C/C(CC(=O)Nc1ccc(Cl)c(C(F)(F)F)c1)=N\NC(=O)c1ccccc1O,i,-11%,-68%,16µM*,-21%,?,?,?,102%
O=C(O)c1cc(N/N=C/c2ccc3c(c2)OCO3)ccc1Cl,i,-6%,0%,14%,36%,/,/,/,/
O=S(=O)(Nc1ccc2c(c1)OCCO2)c1ccc2oc3ccccc3c2c1,i,-4%,-32%,10µM*,-39%,23µM*,?,?,36%
COc1cc(/C=C/C(=O)c2ccc3c(c2)OCCO3)cc(OC)c1OC,?,-12%,-29%,?,?,/,/,/,/
CCOC(=O)c1ccc(NC(=O)c2cnn(-c3ccc(C)cc3C)c2C2CCN(C(=O)OC(C)(C)C)CC2)cc1,?,-2%,0%,9%,-6%,/,/,/,/

# Compound activity as filed in PubChem BioAssay.
